The source of these data is PubChem BioAssay AID463173 (ICCB-Longwood Screening Facility, Harvard Medical School, 2010).

Out of some 52,000 compounds screened, about 1,700 (3.3%) were called active. Cut-off read from the data, not from the text of the source: active = survival mostly below about 52% (no sharp cut-off); inactive = mostly above about 56%. The entries come from a sample that favours actives as a whole.

The test system of this assay is Wild type. The experiment in a line: growth inhibition of S. aureus wild type versus tarO mutant, primary screen, teichoic acid synthesis inhibitors, RN4220, OD600 (AID 463173). Conditions: S. aureus RN4220 wild type/DeltatarO growth, OD600, 18 h, hits give low values, screened at 18.75 µg/mL (by protocol).
Consider `COc1ccc(C)cc1NC(=O)c1nnn(CC(=O)Nc2c(C)cccc2C)c1N`, for which the survival is 74% (inactive).
In the case of `Cc1ccc(CSCC(=O)N2CCN(c3ccccc3F)CC2)cc1` it was 45% (inactive); in that of `CCC(O)c1cc2c(cc1NC(=O)c1cccc(Br)c1)OCCO2` (stereo not drawn), 71% (inactive).
With `COc1ccc(-c2cc(C(F)(F)F)nc(SCC(=O)N3CCCCC3C)n2)cc1OC` (stereo not drawn) the figure was 69% (inactive); with `COc1ccccc1NC(=O)c1oc2ccccc2c1NC(=O)c1c(F)cccc1F`, 60% (inactive).
In the case of `COc1ccc2c(c1)CC(NC(=O)Nc1ccc(NC(C)=O)cc1)CO2` (stereo not drawn) it was 121% (inactive); in that of `Cc1ccc(Nc2nc3nonc3nc2Nc2cccc(C(F)(F)F)c2)cc1Cl`, 0% (active).
Take `Cc1nn(C)c(C)c1CCNC(=O)Nc1ccccc1C(F)(F)F`: the survival is 1% (active).
In the case of `CSc1ncc(C(=O)NCc2cccc(F)c2)c(-c2ccccc2)n1` it was 82% (inactive); in that of `CCc1ccc(C2=C(C)C(N3CCC(C(=O)NCc4ccccc4)CC3)=NS2(=O)=O)cc1`, 67% (inactive).
With `COC(=O)c1ccccc1NC(=O)c1cnc2c(-c3cccc(C)c3)c(C)nn2c1C` the figure was 133% (inactive); with `COc1ccc(-c2cc(-c3ccccc3)nc(SCC(=O)Nc3ccccc3C)c2C#N)cc1`, 70% (inactive); with `CCOc1ccc(CNC(=O)CSc2c3c(nc4ccc(Cl)cc24)CCCC3)cc1`, 84% (inactive).
Turning to `O=C(CSc1nc2nccnc2c(=O)n1CCc1c[nH]c2ccccc12)Nc1ccc(F)cc1`, the survival is 42% (inactive).
As to `COc1ccc(-c2nc3ccccc3o2)cc1NC(=O)c1cc(Br)ccc1OC`, the survival is 66% (inactive).
With `O=c1c2ccccc2n(Cc2ccccc2F)c(=O)n1-c1cccc(F)c1` the figure was 75% (inactive).
In the case of `Cc1nc2ccc(S(=O)(=O)N(CC(=O)Nc3ccc(F)cc3F)Cc3ccccc3)cc2s1` it was 88% (inactive); in that of `COc1ccc(NS(=O)(=O)c2ccc3[nH]c4c(c3c2)CCCCCC4)cc1`, -4% (active).
In the case of `O=C(CCC(=O)N1CC2CCCN2c2ccccc21)NCc1ccccc1` (stereo not drawn) it was 88% (inactive); in that of `CCc1ccc(S(=O)(=O)Nc2cc3c(cc2C)n(C)c(=O)c(=O)n3C)cc1`, 57% (inactive).
`O=C1CC2C(=O)NCCN2C(=NC(=O)c2ccc(Cl)cc2)N1` (stereo not drawn): the survival was 100% (inactive).
In the case of `CCOc1ccc(-c2nc(CSCC(=O)NCc3ccc(C)cc3)c(C)o2)cc1` it was 73% (inactive); in that of `COc1ccc(NC(=O)CCNS(=O)(=O)c2cccc3nonc23)c(OC)c1`, 67% (inactive); in that of `Cc1ccc(C)c(CNC(=O)c2ccc3c(c2)nc2n3CCOC2)c1`, 63% (inactive).
With `Cn1cccc1-c1cc2n(n1)CCC(=O)N2CC(=O)Nc1ccc(F)cc1Cl` the figure was 63% (inactive).
With `COc1ccccc1CNC(=O)CCn1cnc2ccccc2c1=O` the figure was -6% (active); with `CCOC(=O)c1cnc2c(ccc3ccccc32)c1Nc1ccccc1OCC`, 109% (inactive).
For the compound `CCOc1ccc(C(=O)NCCc2sc(-c3ccc(C)cc3)nc2C)cc1`, the survival is -3% (active).
With `COc1ccccc1C(=O)Nc1c(C(=O)Nc2ccccc2F)oc2ccccc12` the figure was 2% (active); with `Cc1cc(C)c(/C=C/c2onc(C)c2S(=O)(=O)N2CCC(C(=O)NCc3ccccc3Cl)CC2)c(C)c1`, 72% (inactive).
As to `COC(=O)c1ccc(NC(=O)Cc2coc3cc(C)ccc23)cc1`, the survival is 106% (inactive).
On to `Cc1ccc(NC(=O)Cn2c(=O)n(CCC(=O)N3CCc4ccccc4C3)c(=O)c3ccccc32)c(C)c1`, for which the survival was 79% (inactive).
With `COc1ccc(C2=NN(C(C)=O)C(c3cn(-c4ccccc4)nc3-c3cccs3)C2)cc1` (stereo not drawn) the figure was 127% (inactive); with `CCOC(=O)c1cccc(NC(=O)CCCn2c(C)c3cnn(-c4ccccc4)c(=O)c3c2C)c1`, 77% (inactive).
As for `CCCCNC(=O)C1CCN(S(=O)(=O)c2ccc3c(ccn3CC)c2)CC1`, the survival is 124% (inactive).
Consider `O=C1CS(=O)(=O)C2(C(=O)N(Cc3ccccc3)c3ccccc32)N1c1ccccc1` (stereo not drawn), for which the survival was 132% (inactive).
In the case of `CCc1ccc(N2CC(c3nnc(NC(=O)c4ccco4)s3)CC2=O)cc1` (stereo not drawn) it was 78% (inactive).
With `CCC(=O)N1c2ccccc2CC1C(=O)NCCCN1CCN(c2ccc(OC)cc2)CC1` (stereo not drawn) the figure was 88% (inactive).
With `CCN(c1cccc(C)c1)S(=O)(=O)c1cc(Br)cc2c1N(C(C)=O)C(C)C2` (stereo not drawn) the figure was 75% (inactive); with `COc1ccc(Cn2c(CO)cnc2SCc2ccc(F)cc2)cc1`, -1% (active); with `COc1ccc(NC(=O)c2c(NC(=O)COc3ccccc3)sc3c2CCC(C(C)(C)C)C3)cc1` (stereo not drawn), 77% (inactive).
For the compound `O=c1cc2nc(-c3ccccc3F)nc(SCc3ccc(Br)cc3)n2[nH]1`, the survival was -2% (active).
For the compound `CC(Oc1ccccc1F)C(=O)N1CCC(c2nc3ccccc3o2)CC1` (stereo not drawn), the survival is -18% (active).
As for `COc1ccc(-c2nc(CNC(=O)Nc3ccccc3)c(C)o2)cc1`, the survival is 84% (inactive).
`COCCCNC(=O)c1ccc2nc(CCc3ccccc3)oc2c1`: the survival is 88% (inactive).
With `CC(C)Cn1c(-c2ccccc2Cl)nc2ccccc21` the figure was 26% (active); with `COc1ccc(N2C(=O)CSC23C(=O)N(Cc2ccc(C)cc2)c2ccccc23)cc1Cl` (stereo not drawn), 135% (inactive); with `COc1ccc(OCCCn2c(=O)oc3ccc(C)cc32)cc1`, 2% (active).
In the case of `CCc1ccc(NS(=O)(=O)c2ccc3[nH]cc(C(=O)N(C)Cc4ccco4)c(=O)c3c2)cc1` it was 85% (inactive).
In the case of `Cc1ccc2oc(-c3cc(NC(=O)Cc4ccccc4)ccc3Cl)nc2c1` it was 70% (inactive); in that of `CCCNC(=O)C1CCC(Cn2c(=O)c3sccc3n(CC(=O)NCc3cccc(OC)c3OC)c2=O)CC1` (stereo not drawn), 133% (inactive); in that of `Cc1cc(=O)c2cc(C(=O)Nc3ccc(F)cc3)ccc2[nH]1`, 87% (inactive).
As for `CCSc1nsc(NC(=O)Nc2cccc(F)c2)n1`, the survival is 0% (active).
In the case of `COC(=O)c1cc(S(=O)(=O)N2CCN(c3cc(Cl)ccc3C)CC2)c[nH]1` it was 8% (active); in that of `CCOc1cc(C2NC(=O)c3c(sc4c3CCN(C)C4)N2)ccc1OC(=O)c1ccc(Br)cc1` (stereo not drawn), 71% (inactive); in that of `CCCCN(CCCNC(=O)c1c(C)oc2nc[nH]c(=O)c12)Cc1ccccc1`, 71% (inactive).
In the case of `O=C(Cn1ccc2cc(S(=O)(=O)N3CCCCCC3)ccc21)NCc1ccccc1Cl` it was 73% (inactive).
In the case of `CNC(=O)C1CCC(Cn2c(=O)c3sccc3n(CC(=O)NCc3ccc(C)cc3)c2=O)CC1` (stereo not drawn) it was 73% (inactive).
For `N#CSc1ccc2nc(N)sc2c1`, the survival was 93% (inactive).
With `Cc1cn2c(=O)cc(COC(=O)c3ccc(NC(=O)c4ccc(F)cc4)cc3)nc2s1` the figure was 70% (inactive); with `COc1ccc(-n2c(SCC(=O)N3CCC(C)CC3)nc3c([nH]c4ccccc43)c2=O)cc1`, 79% (inactive).
With `Cc1scc(-c2ccccc2)[n+]1CCO` the figure was 109% (inactive); with `CCN1CCN(CCCNC(=O)Cn2c(-c3cccs3)cc3cc(F)ccc32)CC1`, 126% (inactive).
With `Cc1cccc(N2CCN(Cc3nnc(-c4ccccc4C)o3)CC2C)c1` (stereo not drawn) the figure was 21% (inactive).
As for `Cc1ccc2c(c1)-c1ncc(C(=O)c3cc(Br)ccc3O)cc1CO2`, the survival is 56% (inactive).
In the case of `Cc1c(Cl)cccc1-n1nnc(-c2nc(-c3ccc4c(c3)OCO4)no2)c1C` it was 73% (inactive).
In the case of `CCN(CC)C(C)C(=O)Nc1c(C)cccc1C` (stereo not drawn) it was 109% (inactive); in that of `Cc1cccc(NC(=O)c2c(NC(=O)c3ccco3)sc3c2CCC(C)C3)c1` (stereo not drawn), 73% (inactive).
With `CCOc1ccc(-c2oc3cc(Cl)ccc3c(=O)c2O)cc1OC` the figure was 103% (inactive).
In the case of `COc1ccc2c(c1)N(C)/C(=C1/SC(=S)N(C)C1=O)S2`, the survival is 122% (inactive).
In the case of `NC(=O)c1ccccc1NC(=O)CSc1nc(N)cc(=O)[nH]1` it was 111% (inactive).
In the case of `Nc1nonc1-c1nc2ccccc2n1Cc1cccc(Cl)c1`, the survival is 87% (inactive).
In the case of `CCOC(=O)c1cnc(NCc2ccc(OC)cc2OC)c2ccccc12` it was 117% (inactive); in that of `CCCn1c2ccccc2c2cnn(CC(=O)NCC3CCN(Cc4ccc(C)cc4)CC3)c(=O)c21`, -1% (active).
In the case of `COc1ccc(Cn2nnnc2CN2CCC(NC(=O)c3cccc(OC)c3)CC2)cc1` it was 115% (inactive); in that of `CCc1nc(SCc2ccccc2)[nH]c(=O)c1C`, 102% (inactive).
In the case of `Cc1ccc(C)c(Cn2c(-c3cccs3)nc3ccccc32)c1` it was 8% (active); in that of `CNC(=O)C1CCN(Cc2cc3ccccc3n2Cc2cccc(C)c2)CC1`, 81% (inactive).
`COCCNC(=O)Nc1ccc2c(c1)nc(C)n2C`: the survival was 87% (inactive).
Take `CCOc1ccc(C(=O)NCc2ccc3c(c2)CCN3C(=O)c2ccccc2)cc1`: the survival is -4% (active).
With `CC(=O)NCCc1nc2ccccc2n1CCCCOc1ccc(Cl)cc1` the figure was 95% (inactive); with `CC(=O)c1cccc(-n2c(=O)c3c4c(sc3n(Cc3ccccc3Cl)c2=O)CN(C(C)=O)CC4)c1`, 88% (inactive).
With `COc1ccc(CNC(=O)c2ccc(-c3nc(CSc4ccccc4)c(C)o3)cc2)c(OC)c1` the figure was 100% (inactive); with `Cc1ccc(-c2cc(C(=O)Oc3ccccc3)c3cccc(C)c3n2)cc1`, 13% (active).
Turning to `CCc1nnc(SCc2nc(-c3ccc(OC)cc3)oc2C)c2cc3sccc3n12`, the survival is 86% (inactive).
In the case of `CCOC(=O)CCc1c(C)nc2c(-c3ccccc3)c(C)[nH]n2c1=O` it was 74% (inactive); in that of `COc1ccc(NC(=O)NCCc2c(C)nn(C)c2C)c(OC)c1`, 57% (inactive); in that of `COC(=O)c1ccc(C2Nc3c(C)cccc3-c3cc(C)nn32)cc1` (stereo not drawn), -4% (active).
In the case of `Cc1cccc(NC(=O)C2CCN(S(=O)(=O)c3ccc4c(c3)CCCN4C(=O)C3CCC3)CC2)c1`, the survival is 74% (inactive).
For `Cc1ccc(Cn2c(SCC(=O)NCc3ccccc3)nc3ccsc3c2=O)cc1`, the survival was 76% (inactive).
With `COc1ccc(OCC(=O)N2CCN(C(=O)c3ccc(OC)c(OC)c3)CC2)cc1` the figure was 134% (inactive); with `COc1ccc2c(c1)CCc1c(C(=O)Nc3c(C)nn(Cc4ccc(Cl)cc4)c3C)noc1-2`, 64% (inactive); with `COc1cccc(/C=C/c2nc(C#N)c(N3CCCCC3)o2)c1`, 67% (inactive).
